Reference: PubChem BioAssay (EPA / NIEHS)
The source made the active and inactive calls. How the source made its calls: active means hit-call score of the fitted dose curve at least 0.9, where 1 is the maximum; inactive means score below 0.9.

Assay: ATG_M_19_CIS: Attagene CIS-FACTORIAL HepG2 Assay for M19 Transcription Factor (Internal Marker) (AID 2282939)
Conditions: HepG2 Attagene CIS-FACTORIAL M19 internal marker reporter; actives raise or lower the signal
Experimental: ATG_CIS is a cell-based, multiplexed-readout assay that uses HepG2, a human liver cell line, with measurements taken at 24 hours after chemical dosing in a 24-well plate.ATG_M_19_CIS is one of 52 assay component(s) measured or calculated from the ATG_CIS assay. It is designed to make measurements of mRNA induction, a form of inducible reporter, as detected with fluorescence intensity signals by Reverse transcription polymerase chain reaction (RT-PCR) and Capillary electrophoresis technology.Data from the assay component ATG_M_19_CIS was analyzed into 1 assay endpoint. This assay endpoint, ATG_M_19_CIS, was analyzed with bidirectional fitting relative to DMSO as the negative control and baseline of activity. Using a type of inducible reporter, measures of mRNA for gain or loss-of-signal activity can be used to understand the background control at the transcription factor-level as they relate to the gene . Furthermore, this assay endpoint can be referred to as a secondary readout, because this assay has produced multiple assay endpoints where this one serves a background control function. To generalize the intended target to other relatable targets, this assay endpoint is annotated to the background measurement intended target family, where the subfamily is internal marker.
Human liver HepG2 cells are transiently transfected with multiple reporter transcription units (MRTUs) in 6-well plates using FuGene 6 reagent (Roche; 3 ml FuGene/1 mg DNA). The MRTU constructs are regulated by a cis-regulating element (promoter). […] A major difference between the CIS and TRANS system is that in CIS activities of endogenous TFs are measured, whereas the TRANS assay evaluates changes in activities of exogenous, chimeric NR-Gal4 proteins. […] At the end of 24 hour incubation, total RNA was isolated using TriZol reagent (Invitrogen). The isolated RNA is then reverse-transcribed using oligo(dT) primer and Mo-MLV reverse transcriptase (Invitrogen) with DNAse I (Ambion) treatment for 30 min. The one-tenth of the produced cDNA was amplified by PCR using Taq DNA polymerase (Invitrogen) and two reporter sequence-specific primers. The PCR products were fluorescently labeled by primer extension with 6-arboxyfluorescein (6-FAM) 5'-labeled reporter sequence-specific primer (2 min at 95 C, 20 s at 68 C and 10 min at 72 C) and these products were digested with 5U of HpaI (New England Biolabs) for 2h at 37 C. The fragments were purified using Qiaquick PCR columns (Qiagen), analyzed on an ABI 3130xL genetic analyzer (Applied Biosystems) with peak positions identified by using a set of X-rhodamine (ROX)-labeled MapMarker1000 molecular weight standards (BioVentures). The raw capillary electrophoresis data was processed using Attagraph software (Attagene).

Compound | outcome | AC50
Brc1ccc(Oc2ccccc2)cc1 | inactive | –
Nc1cc(Cl)cc(C(=O)O)c1Cl | inactive | –
OCCCl | inactive | –
Nc1ccc(Cl)cc1N | inactive | –
C=CCc1ccc2c(c1)OCO2 | inactive | –
N#CC(Br)Br | inactive | –
CCCCCCCCCCCCCN1CC(C)OC(C)C1 (stereo not given) | inactive | –
CCOc1cccc(C2(N3CCN(c4ccccc4)CC3)CCC(C)CC2)c1 (stereo not given) | inactive | –
[O-][Cl+]O | inactive | –
CCOC(=O)[C@]1(c2ccccc2)Oc2ccccc2[C@@H]1N | inactive | –
c1ccc(NNc2ccccc2)cc1 | inactive | –
CCCCCCCCOC(=O)c1ccc(C(=O)OCCCCCCCC)c(C(=O)OCCCCCCCC)c1 | inactive | –
CN(C)c1ccccc1 | inactive | –
O=C(Oc1ccc(Br)cc1)N1CCN2CCC1CC2 | inactive | –
OCCCBr | inactive | –
CCCCCOC(=O)c1ccccc1C(=O)OCCCCC | inactive | –
CS(=O)(=O)NC(=O)c1cc(Oc2ccc(C(F)(F)F)cc2Cl)ccc1[N+](=O)[O-] | inactive | –
Clc1ccc(C(c2ccc(Cl)cc2)C(Cl)Cl)cc1 | inactive | –
CC(C)N(Cc1ccccc1)C(=O)C(C)(C)C | inactive | –
Cc1ccc([N+](=O)[O-])cc1 | inactive | –

Compound | outcome | AC50
CCC12COCN1COC2 | inactive | –
c1ccc2c(c1)oc1ccccc12 | inactive | –
Clc1ccccc1Cl | inactive | –
CCCCC(CC)COC(=O)c1ccc(C(=O)OCC(CC)CCCC)c(C(=O)OCC(CC)CCCC)c1 (stereo not given) | inactive | –
Cc1ccc(N)cc1 | inactive | –
CO[C@@H]1[C@H](OC(=O)NC(=O)CCl)CC[C@]2(CO2)[C@H]1[C@@]1(C)O[C@@H]1CC=C(C)C | inactive | –
C[C@]12C=CC3=C4CCC(=O)C=C4CC[C@H]3[C@@H]1CC[C@@H]2O | inactive | –
O=[N+]([O-])c1ccc(Oc2ccc(Cl)cc2Cl)cc1 | inactive | –
C1=Cc2cccc3cccc1c23 | inactive | –
Oc1ccc2ccc3cccc4ccc1c2c34 | inactive | –
Nc1ccc(N=Nc2ccccc2)cc1 | inactive | –
CCC[CH2][Sn]([Cl])([CH2]CCC)[CH2]CCC | inactive | –
Cn1cc(-c2ccccc2)c(=O)c(-c2cccc(C(F)(F)F)c2)c1 | inactive | –
CC(C)(C)OOC(=O)c1ccccc1 | inactive | –
CC(C)(C)C(O)(CCc1ccc(Cl)cc1)Cn1cncn1 (stereo not given) | inactive | –
Cc1cc(N=Nc2ccccc2C)ccc1N | inactive | –
COc1cc(C=O)cc2c1[C@H](COC(N)=O)[C@]1(OC(C)=O)ON2C[C@H]2[C@@H]1N2C(C)=O | – | 33.4 µM (active)
Cc1ccc(N)c(N)c1 | inactive | –
C[N+](C)(C)CC1CO1 (stereo not given) | inactive | –
Clc1ccc(C(c2ccc(Cl)cc2)C(Cl)(Cl)Cl)cc1 | inactive | –
